Here are results for 23 targets from the supplement of paper PMC10849652.

Of roughly 7,900 targets only a part is listed; those with a hit were picked by preference. About 0.6% of all pairs of compound and target were hits.

Chain of UniProt Q13200 (Q13200 whole entry, looked up): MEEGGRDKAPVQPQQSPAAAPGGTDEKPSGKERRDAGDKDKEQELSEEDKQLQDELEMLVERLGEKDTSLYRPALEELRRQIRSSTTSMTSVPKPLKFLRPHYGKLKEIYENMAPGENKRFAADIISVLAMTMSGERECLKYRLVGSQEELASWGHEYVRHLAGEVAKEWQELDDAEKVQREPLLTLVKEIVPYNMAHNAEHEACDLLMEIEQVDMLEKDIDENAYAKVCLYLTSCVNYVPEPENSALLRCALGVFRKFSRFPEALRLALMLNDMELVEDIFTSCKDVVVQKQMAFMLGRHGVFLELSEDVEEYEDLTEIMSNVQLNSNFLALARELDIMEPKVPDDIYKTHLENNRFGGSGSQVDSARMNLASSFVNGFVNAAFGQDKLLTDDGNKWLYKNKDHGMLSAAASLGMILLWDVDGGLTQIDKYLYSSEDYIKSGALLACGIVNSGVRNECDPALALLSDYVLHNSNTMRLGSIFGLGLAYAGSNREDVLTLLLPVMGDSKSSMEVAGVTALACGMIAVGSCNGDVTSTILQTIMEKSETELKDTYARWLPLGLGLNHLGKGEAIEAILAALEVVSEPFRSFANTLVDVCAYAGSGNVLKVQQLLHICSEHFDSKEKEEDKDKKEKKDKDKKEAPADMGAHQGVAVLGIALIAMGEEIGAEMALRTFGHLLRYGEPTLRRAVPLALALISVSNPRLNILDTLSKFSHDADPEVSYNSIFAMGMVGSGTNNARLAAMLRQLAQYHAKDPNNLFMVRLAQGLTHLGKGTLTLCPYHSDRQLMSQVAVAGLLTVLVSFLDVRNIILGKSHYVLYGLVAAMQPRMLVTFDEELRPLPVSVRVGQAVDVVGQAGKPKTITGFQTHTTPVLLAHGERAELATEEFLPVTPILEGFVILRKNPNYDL
Chain of UniProt P43686 (P43686 whole entry, looked up): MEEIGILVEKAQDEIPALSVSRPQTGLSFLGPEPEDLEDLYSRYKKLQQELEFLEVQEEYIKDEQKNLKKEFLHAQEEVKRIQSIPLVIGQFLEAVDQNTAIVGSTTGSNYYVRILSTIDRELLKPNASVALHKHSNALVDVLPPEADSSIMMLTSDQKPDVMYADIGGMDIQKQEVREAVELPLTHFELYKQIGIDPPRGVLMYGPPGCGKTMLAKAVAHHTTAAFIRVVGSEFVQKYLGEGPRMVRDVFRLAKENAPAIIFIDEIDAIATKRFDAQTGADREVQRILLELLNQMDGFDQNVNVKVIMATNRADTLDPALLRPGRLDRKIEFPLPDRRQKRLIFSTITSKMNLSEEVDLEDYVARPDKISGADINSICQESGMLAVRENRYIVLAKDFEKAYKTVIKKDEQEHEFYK
Chain of UniProt Q99541 (Q99541 whole entry, looked up): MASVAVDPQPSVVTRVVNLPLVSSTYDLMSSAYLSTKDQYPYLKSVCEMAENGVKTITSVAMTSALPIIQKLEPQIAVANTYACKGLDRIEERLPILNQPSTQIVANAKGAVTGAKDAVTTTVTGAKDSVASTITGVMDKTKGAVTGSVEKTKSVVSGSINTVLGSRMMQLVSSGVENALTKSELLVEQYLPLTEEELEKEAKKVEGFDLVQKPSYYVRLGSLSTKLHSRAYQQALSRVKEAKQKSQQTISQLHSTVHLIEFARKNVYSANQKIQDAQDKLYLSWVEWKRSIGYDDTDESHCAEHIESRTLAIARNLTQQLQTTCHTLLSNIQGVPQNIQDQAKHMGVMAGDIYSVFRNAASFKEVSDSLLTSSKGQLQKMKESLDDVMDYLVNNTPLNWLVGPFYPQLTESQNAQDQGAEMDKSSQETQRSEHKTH
Chain of UniProt P10644 (P10644 whole entry, looked up): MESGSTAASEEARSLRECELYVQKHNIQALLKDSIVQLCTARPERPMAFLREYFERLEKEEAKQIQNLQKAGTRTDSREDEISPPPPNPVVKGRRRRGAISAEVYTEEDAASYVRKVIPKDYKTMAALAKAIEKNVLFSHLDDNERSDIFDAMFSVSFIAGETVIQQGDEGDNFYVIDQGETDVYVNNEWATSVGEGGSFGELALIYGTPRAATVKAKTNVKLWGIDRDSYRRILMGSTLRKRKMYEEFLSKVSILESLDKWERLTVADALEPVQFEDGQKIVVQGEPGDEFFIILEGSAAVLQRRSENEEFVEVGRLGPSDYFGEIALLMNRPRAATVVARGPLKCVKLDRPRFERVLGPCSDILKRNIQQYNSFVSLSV
Chain of UniProt O95394 (O95394 whole entry, looked up): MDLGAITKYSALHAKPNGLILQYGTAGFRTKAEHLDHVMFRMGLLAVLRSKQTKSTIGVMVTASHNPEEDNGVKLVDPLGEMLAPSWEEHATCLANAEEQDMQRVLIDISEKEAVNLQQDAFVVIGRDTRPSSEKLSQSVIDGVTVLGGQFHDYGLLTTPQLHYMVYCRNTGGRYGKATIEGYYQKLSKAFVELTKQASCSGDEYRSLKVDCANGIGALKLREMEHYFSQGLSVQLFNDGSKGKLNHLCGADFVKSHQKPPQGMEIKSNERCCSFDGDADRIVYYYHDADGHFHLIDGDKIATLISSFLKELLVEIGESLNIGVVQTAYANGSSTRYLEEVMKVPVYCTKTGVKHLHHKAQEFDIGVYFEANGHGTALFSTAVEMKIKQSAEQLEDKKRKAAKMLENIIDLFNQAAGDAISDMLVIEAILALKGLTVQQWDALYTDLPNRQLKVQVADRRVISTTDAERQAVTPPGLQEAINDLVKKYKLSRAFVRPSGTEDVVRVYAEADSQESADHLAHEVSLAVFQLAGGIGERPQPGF
Chain of UniProt O60925 (O60925 whole entry, looked up): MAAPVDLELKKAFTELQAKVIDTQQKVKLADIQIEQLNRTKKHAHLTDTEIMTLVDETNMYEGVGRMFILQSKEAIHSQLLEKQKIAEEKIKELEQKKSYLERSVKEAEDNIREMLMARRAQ
Chain of UniProt Q8WUM4 (Q8WUM4 whole entry, looked up): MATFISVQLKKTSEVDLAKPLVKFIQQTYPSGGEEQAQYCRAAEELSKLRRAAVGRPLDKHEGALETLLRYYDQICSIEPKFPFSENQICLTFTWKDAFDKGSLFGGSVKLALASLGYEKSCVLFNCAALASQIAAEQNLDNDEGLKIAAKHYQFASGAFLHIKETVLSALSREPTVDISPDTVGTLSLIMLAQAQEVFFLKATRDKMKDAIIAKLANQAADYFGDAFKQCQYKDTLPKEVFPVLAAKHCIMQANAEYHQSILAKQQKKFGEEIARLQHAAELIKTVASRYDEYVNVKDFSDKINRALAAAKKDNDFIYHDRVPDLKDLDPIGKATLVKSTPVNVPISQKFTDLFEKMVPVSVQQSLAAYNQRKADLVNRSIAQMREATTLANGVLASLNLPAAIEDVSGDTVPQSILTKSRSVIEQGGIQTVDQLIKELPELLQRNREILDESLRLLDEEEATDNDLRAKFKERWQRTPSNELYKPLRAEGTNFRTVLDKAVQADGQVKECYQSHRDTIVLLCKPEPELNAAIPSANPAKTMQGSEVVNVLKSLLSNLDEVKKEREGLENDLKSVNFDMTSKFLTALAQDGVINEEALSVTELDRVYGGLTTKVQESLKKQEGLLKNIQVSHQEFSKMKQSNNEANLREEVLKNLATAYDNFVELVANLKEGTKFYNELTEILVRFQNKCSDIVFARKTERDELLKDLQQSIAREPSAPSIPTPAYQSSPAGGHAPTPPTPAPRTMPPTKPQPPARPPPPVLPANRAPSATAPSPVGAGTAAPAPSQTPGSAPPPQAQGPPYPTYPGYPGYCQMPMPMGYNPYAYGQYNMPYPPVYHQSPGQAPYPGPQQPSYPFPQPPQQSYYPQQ
Chain of UniProt P49643 (P49643 whole entry, looked up): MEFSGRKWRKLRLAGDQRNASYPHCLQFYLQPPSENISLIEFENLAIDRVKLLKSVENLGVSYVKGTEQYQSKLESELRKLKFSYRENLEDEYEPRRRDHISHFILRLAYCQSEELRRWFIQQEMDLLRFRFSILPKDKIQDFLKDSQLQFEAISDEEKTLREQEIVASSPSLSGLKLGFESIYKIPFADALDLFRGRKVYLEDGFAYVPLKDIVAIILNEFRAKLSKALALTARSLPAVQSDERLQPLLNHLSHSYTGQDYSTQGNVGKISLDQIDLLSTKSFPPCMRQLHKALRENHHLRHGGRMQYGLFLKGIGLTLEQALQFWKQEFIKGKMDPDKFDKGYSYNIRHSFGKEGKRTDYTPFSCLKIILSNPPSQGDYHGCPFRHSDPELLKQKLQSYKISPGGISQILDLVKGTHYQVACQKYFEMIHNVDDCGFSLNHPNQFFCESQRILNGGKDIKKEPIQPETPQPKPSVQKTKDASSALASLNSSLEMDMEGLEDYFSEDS
Chain of UniProt Q2TAL8 (Q2TAL8 whole entry, looked up): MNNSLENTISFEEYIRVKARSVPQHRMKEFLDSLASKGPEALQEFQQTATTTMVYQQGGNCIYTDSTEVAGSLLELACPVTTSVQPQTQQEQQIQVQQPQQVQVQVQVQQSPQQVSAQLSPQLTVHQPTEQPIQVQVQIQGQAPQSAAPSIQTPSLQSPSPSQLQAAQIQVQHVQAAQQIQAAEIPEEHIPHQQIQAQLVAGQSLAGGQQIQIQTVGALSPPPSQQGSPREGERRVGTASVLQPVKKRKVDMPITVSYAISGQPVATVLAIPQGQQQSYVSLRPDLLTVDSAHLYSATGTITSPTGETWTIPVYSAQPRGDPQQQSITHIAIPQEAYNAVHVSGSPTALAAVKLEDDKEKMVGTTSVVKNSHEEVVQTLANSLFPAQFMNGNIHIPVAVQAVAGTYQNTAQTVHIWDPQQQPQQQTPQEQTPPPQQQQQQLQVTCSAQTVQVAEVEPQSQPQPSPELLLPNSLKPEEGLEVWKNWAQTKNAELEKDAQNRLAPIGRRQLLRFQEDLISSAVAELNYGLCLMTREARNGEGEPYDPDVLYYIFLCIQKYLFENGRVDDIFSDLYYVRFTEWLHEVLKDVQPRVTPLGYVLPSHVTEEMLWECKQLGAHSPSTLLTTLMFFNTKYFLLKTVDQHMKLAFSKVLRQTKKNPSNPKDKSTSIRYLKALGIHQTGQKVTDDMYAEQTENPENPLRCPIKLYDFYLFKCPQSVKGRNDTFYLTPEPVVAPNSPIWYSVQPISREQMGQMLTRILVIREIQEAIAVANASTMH

Compound in this assay: c1cn2cc(-c3ccc4cn[nH]c4c3)nc(Nc3ccc(N4CCOCC4)cc3)c2n1 [entospletinib]
Put plainly: log2 fold change, soluble protein after heating vs DMSO (PISA); higher = thermal stabilisation; K562 cells, 10 uM, 30 min; active = over 0.2 and 3.5 SD of the protein, either way, in both replicates (recomputed). In short, it runs like this: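 K562 cells at 2×10^6 cells/mL were treated for 30 min with 10 μM compound, and aliquots were heated for 3 min over 48°C-58°C before pooling. Extraction used PBS with 0.5% NP-40 at 4°C, and soluble protein was the supernatant after 21,000xg for 90 min, measured by TMTpro 16plex LC-MS/MS with channel sums equalised. Thermal stability values, relative to control samples and from duplicates, are log2 fold changes.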
Take PDCD6IP (UniProt Q8WUM4): the log2 fold change is 0.023 (inactive). The value for PTRHD1 (UniProt Q6GMV3) was 0.064 (inactive); that for PKM (UniProt P14618) was -0.04 (inactive). With QRICH1 (UniProt Q2TAL8) the figure was -0.054 (inactive); with PATL1 (UniProt Q86TB9), 0.076 (inactive); with PRKAR1A (UniProt P10644), 0.389 (inactive). The value for PIP4P2 (UniProt Q8N4L2) was 0.115 (inactive). On to PRIM2 (UniProt P49643), for which the log2 fold change was 0 (inactive). As to PYGB (UniProt P11216), the log2 fold change was -0.156 (inactive). In the case of PSMC4 (UniProt P43686), the log2 fold change was -0.008 (inactive).

For PTTG1IP (UniProt P53801), the log2 fold change was -0.044 (inactive). The value for PSMD2 (UniProt Q13200) was -0.002 (inactive); that for PGM3 isoform 4 (UniProt O95394) was -0.047 (inactive).

Take PLIN2 (UniProt Q99541): the log2 fold change was 0.043 (inactive). In the case of PSMB4 (UniProt P28070), the log2 fold change was -0.009 (inactive). As to PARP16 isoform 3 (UniProt Q8N5Y8), the log2 fold change was 0.074 (inactive). On to PRKAR1B (UniProt P31321), for which the log2 fold change is 0.231 (inactive). With PFDN1 (UniProt O60925) the figure was -0.089 (inactive); with PCYT1A (UniProt P49585), 0.017 (inactive); with POLR3K (UniProt Q9Y2Y1), 0.113 (inactive). Regarding PIP4K2C (UniProt Q8TBX8), the log2 fold change is -0.031 (inactive). On to POP1 (UniProt Q99575), for which the log2 fold change was 0.027 (inactive). The value for PHC3 isoform 7 (UniProt Q8NDX5) was -0.215 (inactive).
